Hits are enriched below; roughly 3.7% of the tested compounds scored in any of these assays.
NALP3 yeast inh: NALP3 inhibition in yeast; Yeast reconstituted NLRP3/ASC/caspase-1, beta-gal luminescence, 24 h; inhibition, % at 10 µM; 330,000 tested, 0.39% active; AID 2825;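 active = inhibition of 50% or more; inactive = inhibition below 50%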
TIM10 inh: growth inhibitors of TIM10 yeast strain | 330,000 tested, 1.4% active | inhibition, % at 10 µM | S. cerevisiae TIM10 strain growth, BacTiter-Glo luminescence, 24 h;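 active = inhibition of 40% or more at the single tested concentration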;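 also: wild-type TIM10 isogenic control strain grown at permissive 25 °C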
tim23-1 inh: inhibits growth of tim23-1 mutant yeast | 330,000 tested, 1.3% active | S. cerevisiae tim23-1 growth, BacTiter-Glo luminescence, 24 h | inhibition, % at 20 µM;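 active = growth inhibition of the mutant yeast at or above 50%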;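 also: temperature-sensitive mutant grown at 25 °C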
PfHsp90 set2: inhibits growth of yeast expressing Plasmodium falciparum Hsp90; S. cerevisiae expressing PfHsp90, BacTiter-Glo ATP, 48 h; yeast lacking PDR1 and PDR3 efflux regulators; inhibition, % at 9.4 µM; 310,000 tested, 0.32% active;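 active = every replicate shows inhibition above about 80%, whatever the replicate mean, limit read from the data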
tim10-1 inh: tim10-1 yeast growth inhibition. AID 463190. inhibition, % at 20 µM. S. cerevisiae tim10-1 ts strain growth, BacTiter-Glo, 24 h. 330,000 tested, 2.2% active;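 active = inhibition of at least 40%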;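 also: mutant grown at 25 °C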
tim10-1 confirm: tim10-1 yeast growth inhibition, confirmed; 7,400 tested, 56% active; S. cerevisiae tim10-1 ts strain growth, BacTiter-Glo, 24 h; shares compounds with tim10-1 inh; AID 463213; inhibition, % at 20 µM;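 active = inhibition of yeast growth at or above a set limit in either of two repeat tests at 20 µM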;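 also: tim10-1 mutant grown at permissive 25 °C to find synthetic lethal compounds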
TIM10 conf: TIM10 yeast growth inhibition, confirmed; shares compounds with TIM10 inh; S. cerevisiae tim10 strain growth, BacTiter-Glo luminescence, 24 h; inhibition, % at 10 µM; 4,600 tested, 63% active; AID 463215;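 active = inhibition of yeast growth at or above a set limit in either of two replicates at 10 µM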; also: this counterscreen used the strain with wild-type TIM10
tim23-1 conf: confirmation of tim23-1 mutant yeast growth inhibitors; shares compounds with tim23-1 inh; S. cerevisiae tim23-1 growth, BacTiter-Glo luminescence, 24 h; inhibition, % at 20 µM; 4,400 tested, 83% active; AID 463218;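 active = inhibition above about 39% in either of two replicate wells at 20 µM, limit read from the data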;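 also: temperature-sensitive tim23-1 mutant grown at 25 °C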
Large screens that a line does not name were inactive (follow-up assays come after a bar, where shown).

C=CCN(CC=C)c1nc2ccccc2nc1C(C#N)C(=O)OCCOC (stereo unspecified)	TIM10 inh 41, tim23-1 inh 59, tim10-1 inh 67 | tim10-1 confirm 72 | TIM10 conf 55 | tim23-1 conf 66
Cc1ccccc1-c1cccc([C@@H]2C[C@H]3[C@H](CON3C)CN2C(=O)C(C)(C)C)c1	none (no result: NALP3 yeast inh, TIM10 inh, tim23-1 inh, tim10-1 inh)
N/C(=N\OC(=O)c1ccccc1Br)c1ccc([N+](=O)[O-])cc1	none
C=CC(=O)N=c1sc2ccccc2n1-c1ccccc1	tim23-1 inh 53, tim10-1 inh 51 | tim10-1 confirm inactive | tim23-1 conf inactive
C=C(C(=O)c1ccccc1)C(C)CC(=O)c1ccccc1 (stereo unspecified)	TIM10 inh 49, tim23-1 inh 55, tim10-1 inh 44 | tim10-1 confirm 60 | TIM10 conf 56 | tim23-1 conf 48
Cc1cccc(NC2=C/C(=N/S(=O)(=O)c3cccs3)c3ccccc3C2=O)c1	none (no result: NALP3 yeast inh, TIM10 inh, tim23-1 inh, tim10-1 inh)
CC(C)(C)c1nnc2sc(SCC(=O)N3CCCCC3)nn2c1=O	none
Cc1c(/C=C/C(=O)c2ccc(Cl)s2)cnn1C	TIM10 inh 48, tim23-1 inh 58, tim10-1 inh 45 (no result: PfHsp90 set2) | tim10-1 confirm 36 | TIM10 conf 37 | tim23-1 conf 47
Cc1[nH]c(C(=O)N/N=C/c2ccc(C(=O)O)cc2)c(C)c1C(=O)N/N=C/c1ccc(C(=O)O)cc1	none
CCc1c(C)nc2cc(-c3ccc(OC)c(OC)c3)nn2c1N1CCC(C)CC1	none
CCCCCCCCC[n+]1cccc2c3ccccc3ccc21	none
O=C(NCCC1=CCCCC1)c1ccc(Cl)c(S(=O)(=O)Nc2ccccc2)c1	none
Cc1ccc(C(=O)O/N=C(\N)Cc2cccs2)c(Cl)c1	TIM10 inh 85, tim23-1 inh 91, tim10-1 inh 69 | tim10-1 confirm 63 | TIM10 conf 86 | tim23-1 conf 87
CCCCOc1ccc(C(=O)OCC(=O)N2CCOCC2)cc1	none
S=c1[nH]nc(-c2ccco2)n1/N=C/c1ccc(Cl)cc1Cl	none
C=C(C)C(=O)OC1(C(F)(F)F)Oc2cc(C)ccc2NC1=O (stereo unspecified)	TIM10 inh 48, tim23-1 inh 66, tim10-1 inh 56 (no result: PfHsp90 set2) | tim10-1 confirm 52 | TIM10 conf 41 | tim23-1 conf 78
CC(C)CC(=O)O/N=C1\C(=O)N(c2ccccc2)c2ccccc21	TIM10 inh 50, tim23-1 inh 54, tim10-1 inh 63 | tim10-1 confirm 59 | TIM10 conf 74 | tim23-1 conf 62
CCOC(=O)C1(CC2CC2)CCN(Cc2ccc3cccc(F)c3n2)CC1	none
C=C(C)CSc1nnc2n(C)c(=O)c3c4c(sc3n12)CCC4	tim23-1 inh 53, tim10-1 inh 46 (no result: PfHsp90 set2) | tim10-1 confirm inactive | tim23-1 conf 54
CC(=O)Nc1ccc(NC(=O)C(C)OC(=O)c2cccs2)cc1 (stereo unspecified)	none
CC/C(=C(\c1ccccc1)c1ccc(OCCN(C)C)cc1)c1ccccc1	none | tim23-1 conf inactive
COc1cc(OC)cc(C(=O)/C=C2\Sc3ccccc3N2C)c1	none
CC(=O)Oc1ccc2c(=O)c(-c3nc4ccccc4s3)coc2c1	TIM10 inh 86, tim23-1 inh 65, tim10-1 inh 69 (no result: PfHsp90 set2) | tim10-1 confirm inactive | TIM10 conf 49 | tim23-1 conf 72
O=C(CCc1ccccc1)Nc1ncn[nH]1	none
O=C(COC(=O)c1cc(Br)ccc1O)NC12CC3CC(CC(C3)C1)C2	none (no result: PfHsp90 set2)
COCCNc1ncnc2c1cnn2Cc1ccc(Cl)cc1	none
COc1ccc(/C=C/c2nnc(NC(=O)C(C)(C)C)s2)cc1	tim23-1 inh 52, tim10-1 inh 41 | tim10-1 confirm 31 | tim23-1 conf 46
Cc1cc(C(C#N)c2ccc(Cl)cc2)c(Cl)cc1NC(=O)c1cc(I)cc(I)c1O (stereo unspecified)	tim23-1 inh 70, tim10-1 inh 43 | tim10-1 confirm 45 | tim23-1 conf 61
Cc1nnc(N2C(=O)c3cccc4c([N+](=O)[O-])ccc(c34)C2=O)s1	tim23-1 inh 67, tim10-1 inh 85 | tim10-1 confirm 64 | tim23-1 conf 68
Fc1ccc(NC(=S)Nc2ccc(F)c(Cl)c2)cc1Cl	TIM10 inh 53, tim23-1 inh 72, tim10-1 inh 71 | tim10-1 confirm 61 | TIM10 conf inactive | tim23-1 conf 65
NNc1nc(-c2ccccc2)cc(-c2ccccc2O)n1	TIM10 inh 48, tim23-1 inh 55, tim10-1 inh 44 | tim10-1 confirm 47 | TIM10 conf 42 | tim23-1 conf 59
COc1ccccc1Nc1nc(NCCCN(C)C)nc(N)c1[N+](=O)[O-]	none
CCc1cc2cc(C)cc(C)c2nc1SCC(=O)N1CCN(C(=O)c2ccco2)CC1	none
O=C(CN1CCN(S(=O)(=O)c2ccc(F)cc2)CC1)Nc1ccc2c(c1)OCCO2	none
COc1ccccc1C(=O)O/N=C(\N)c1ccc(Cl)cc1	tim23-1 inh 64, tim10-1 inh 50 | tim10-1 confirm 45 | tim23-1 conf 54
Oc1ccccc1C1Nc2cccc3cccc(c23)N1	TIM10 inh 46, tim23-1 inh 77, tim10-1 inh 52 | tim10-1 confirm 52 | TIM10 conf 44 | tim23-1 conf 74
CCOc1ccc2nc(N3CCOCC3)nc(C)c2c1	none
CN(/N=C/c1ccc(O)cc1O)c1ncc(C(F)(F)F)cc1Cl	tim23-1 inh 62, tim10-1 inh 45 | tim10-1 confirm inactive | tim23-1 conf 56
CCNc1ccc2noc3c2c1C(=O)c1ccccc1-3	tim23-1 inh 60, tim10-1 inh 56 | tim10-1 confirm 44 | tim23-1 conf 49
c1coc(CNc2c3c(nc4ncnn24)CCCC3)c1	none
Oc1ccccc1C(Nc1nccs1)c1ccc2cccnc2c1O (stereo unspecified)	none
O=C(ONC1=NCCCCC1)c1ccc([N+](=O)[O-])cc1	TIM10 inh 83, tim23-1 inh 86, tim10-1 inh 52 | tim10-1 confirm 34 | TIM10 conf 84 | tim23-1 conf 66
COc1ccc(/C(N)=N/OC(=O)CCC2CCCC2)cc1	TIM10 inh 54, tim23-1 inh 65, tim10-1 inh 60 | tim10-1 confirm 56 | TIM10 conf 53 | tim23-1 conf 67
O=P1(O)Cc2ccccc2-c2ccccc21	none (no result: NALP3 yeast inh, TIM10 inh, tim23-1 inh, tim10-1 inh)
COc1ccc([C@H]2CC(=O)C=C(c3ccnc4ccc(Cl)cc34)C2)cc1	none

Screening data from PubChem.
